Compound activity from PubChem.
Rows were chosen to be rich in hits. Some 1.8% of all compounds tested hit in one or more screens of this group.
PI4K2A block: PI4K2A (human) kinase inhibition; Q9BTU6; purified PI4K2A, ADP-Glo luminescence, 1 h; hits give low values; activity change, negative = inhibition, % at 76.9 µM; 0.13% of 420,000 active; in the data active = activity change below about -50%; inconclusive = mostly about -30% to -49%;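 also: -100% = wells without enzyme as full effect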
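PI4K2A activity was measured by ADP-Glo luminescence: enzyme (4 ug/mL stock) and phosphatidylinositol (1.2 mM stock) in Tris pH 7.5/MgCl2/EGTA/Triton X-100 buffer were reacted with ATP (300 microM stock) for one hour at ambient temperature.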
CtBP-E1A blk: inhibitors of CtBP/E1A interaction. AID 651724. activity change, % (concentration not given with the values). 0.49% of 340,000 active. AlphaScreen GST-E1A/His-CtBP binding, 1536-well; hits give low values
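Steps: dispense buffer (Tris pH 8.0, NaCl 300 mM, TCEP 1 mM, BSA, Tween 20); add 5X protein mix (GST-E1A, His-CtBP, 125 nM each); pin 23 nL compound; 2 h at 37 °C, dark; add 5X beads (50 ug/mL); 1 h; read.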
PI5P4K alpha inh: blocks human PI5P4K alpha kinase activity | 1.2% of 330,000 active | P48426 | max response, % | PI5P4Kalpha enzyme, ADP-Glo luminescence, 60 min; hits give low values; active = max response of -50% or lower; inconclusive = between -30% and -50%; inactive = -30% or higher; also: value at the top dose of about 77 µM
Target sequence (P48426 whole entry, looked up): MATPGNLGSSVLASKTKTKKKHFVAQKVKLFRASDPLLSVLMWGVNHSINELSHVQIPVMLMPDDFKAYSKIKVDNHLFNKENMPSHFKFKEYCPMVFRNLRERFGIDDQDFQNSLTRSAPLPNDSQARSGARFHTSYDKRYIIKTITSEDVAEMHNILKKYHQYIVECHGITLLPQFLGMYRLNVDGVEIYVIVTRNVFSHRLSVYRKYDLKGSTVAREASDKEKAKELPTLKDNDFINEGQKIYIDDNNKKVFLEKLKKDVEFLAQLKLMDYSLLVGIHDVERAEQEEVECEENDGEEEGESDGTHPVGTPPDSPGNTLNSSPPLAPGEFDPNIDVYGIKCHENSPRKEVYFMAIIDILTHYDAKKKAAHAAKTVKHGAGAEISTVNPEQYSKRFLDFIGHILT
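Reactions run in 0.038 M HEPES pH 7.4, 0.28 mM EGTA, 0.1% CHAPS and 5% DMSO, with PI5P4Kalpha, substrate, compound and 5 microM ATP final, one hour at room temperature. Readout is ADP-Glo luminescence.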
Six1-Eya2 blk: Six1/Eya2 interaction inhibition | activity change, % (test concentration not listed) | AID 651725 | Q15475+O00167 | AlphaScreen GST-Six1/His-Eya2 binding, biochemical; hits give low values | 0.56% of 360,000 active
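AlphaScreen with GST-Six1 and His-Eya2 (5X mix: 250 nM and 500 nM), glutathione donor and nickel acceptor beads; buffer 50 mM Tris pH 8.0, 300 mM NaCl, 1 mM TCEP; 1 h at 37 C in the dark.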
Akt phos inh: blocks phosphorylation of Akt; Neuro2A IGF-stimulated pAkt S473 HTRF, 20 min; hits give low values; activity change, % for hits at 50 µM; 0.32% of 360,000 active; in the data active = activity change below about -80%; inconclusive = mostly about -51% to -80%
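Single-point screen (50 µM final compound) in Neuro2A cells stimulated 20 min with 6 nM IGF at 37 deg C. After lysis, Ser473-phosphorylated Akt read by HTRF (ex 330 nm, em 615/665 nm) as the 665/615 ratio.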
An asterisk follows results filed as active; i = inactive; ? = inconclusive; . = not tested or not shown. Rule as the data show it, unless noted: active = activity change below about -65%; inconclusive = mostly about -30% to -63%; inactive = weaker than that. Unless noted, % is scaled to controls: 0 for no effect and ±100 for the full control effect.

SMILES | PI4K2A block | CtBP-E1A blk | PI5P4K alpha inh | Six1-Eya2 blk | Akt phos inh
c1ccc2c(CCNC3CCCCC3)c[nH]c2c1 | 3 | -3 | 0 | -7 | i
O=C1NC(=O)N(Cc2ccc(F)cc2)C(=O)/C1=C/c1cccs1 | -20 | -1 | -56* | -8 | i
Cc1ccc(N2C(=O)NC(=O)/C(=C\c3cc(C)n(-c4cc(C(=O)O)cc(C(=O)O)c4)c3C)C2=O)cc1 | -6 | -14 | -52* | ? | i
CCOc1ccc(N2C(=O)/C(=C/c3ccc(C)o3)C(=O)NC2=S)cc1 | -18 | . | -76* | -7 | i
COCCCNC(=O)c1c(NC(=O)c2ccco2)n(Cc2ccccc2)c2nc3ccccc3nc12 | -57* | ? | 0 | -1 | i
CCOC(=O)c1c(-n2c(C)cc(/C=C3\C(=O)NC(=O)N(C)C3=O)c2C)sc2c1CCCC2 | -5 | -15 | . | 1 | i
CN1CCN(c2ccc([N+](=O)[O-])c(Sc3nncn3C)c2)CC1 | 1 | -22 | -2 | 13 | i
Cc1ccc(N2C(=O)NC(=O)/C(=C\c3ccoc3)C2=O)cc1 | -7 | -4 | ? | -25 | i
O=C(N/N=C/c1c(O)n(Cc2ccc(F)cc2)c(=O)[nH]c1=O)c1ccccc1 | 0 | -81* | ? | -74* | i
Cn1c(O)c(/C=N/c2ccccn2)c(=O)n(C)c1=O | -3 | 5 | . | 0 | i
CCOC(=O)COc1ccc2c(c1)c(C(C)=O)c(C)n2Cc1ccccc1 | -1 | 4 | 11 | 0 | i
O=C(N/N=C/c1c(O)n(-c2ccccc2)c(=O)[nH]c1=O)c1ccncc1 | -2 | -18 | -27 | ? | i
Cc1cc(/C=C2\C(=O)NC(=O)N(c3ccc(Cl)cc3)C2=O)c(C)n1-c1sc2c(c1C#N)CCCC2 | -7 | . | -57* | -1 | i
CCCCNC(=O)c1c(N)n(CCCOC)c2nc3ccccc3nc12 | -58* | -25 | . | 38 | i
Cc1cc(N2CCOCC2)ccc1/C=C1\C(=O)NC(=O)N(c2ccccc2)C1=O | -4 | 4 | -26 | 1 | i
O=C1NC(=S)N(C2CC2)C(=O)/C1=C/c1ccc2c(c1)CCN2CCCCl | -26 | -5 | -74* | -10 | i
COc1nc(NCC2CCCO2)nc(N2CC3CC(C2)c2cccc(=O)n2C3)n1 (stereo unspecified) | 2 | . | 5 | 5 | i
CN1CCN(c2ccc([N+](=O)[O-])c3no[n+]([O-])c23)CC1 | ? | -1 | -11 | 3 | i
Cc1c(N=Nc2c(O)n(-c3ccc(Br)cc3)c(=O)[nH]c2=O)c(=O)n(-c2ccccc2)n1C | 3 | -94* | 1 | -92* | i
CN1CCCC2c3ccccc3CCC21 (stereo unspecified) | 3 | 4 | -6 | 0 | i
COc1ccc(N2C(=O)/C(=C/c3ccc(C)o3)C(=O)NC2=S)cc1 | -6 | -13 | ? | -20 | i
Cc1ccc(N2C(=O)NC(=O)/C(=C\C=C\c3ccco3)C2=O)cc1C | ? | 11 | ? | -15 | i
Cc1cccc(N2C(=O)/C(=C/c3ccc(CN(CCC#N)S(C)(=O)=O)o3)C(=O)NC2=S)c1 | -17 | -5 | -56* | ? | i
Cc1ccc(/C=C2\C(=O)NC(=S)N(c3cccc(F)c3)C2=O)o1 | -5 | . | -77* | -1 | i
O=C1NC(=O)N(c2cccc(F)c2)C(=O)/C1=C/c1ccc(N2CCOCC2)cc1 | -2 | . | -61* | -3 | i
SMILES | PI4K2A block | CtBP-E1A blk | PI5P4K alpha inh | Six1-Eya2 blk | Akt phos inh
COc1cc([N+](=O)[O-])c2nc(C)ccc2c1[N+](=O)[O-] | 4 | 0 | -11 | -15 | i
CN1C(=O)C(=Cc2coc3ccccc3c2=O)C(=O)N(C)C1=O | -15 | . | -73* | 1 | i
N#Cc1cn(C2OC(CO)C(O)C2O)c2ncnc(N)c12 (stereo unspecified) | -51* | 3 | 2 | 0 | i
CSc1ncc(/C=C2/C(=O)NC(=O)N(C3CCCCC3)C2=O)cn1 | -12 | 11 | -57* | 3 | i
O=C1CC(c2ccccc2Br)c2c(c3ccccc3oc2=O)O1 (stereo unspecified) | -4 | . | . | . | .
C=C1C(=O)O[C@@H]2C[C@@H](C)[C@@H]3C=CC(=O)[C@@]3(C)[C@@H](OC(=O)CC(=O)O[C@H]3[C@@H]4C(=C)C(=O)O[C@@H]4C[C@@H](C)[C@@H]4C=CC(=O)[C@]43C)[C@H]12 | -70* | -29 | -66* | ? | i
Nc1nc(SCCC(F)=C(F)F)n[nH]1 | 1 | 0 | 11 | -2 | i
CCOc1ccc(C=C2C(=O)NC(=S)NC2=O)cc1OCC | -2 | -1 | ? | 3 | i
CCC(C)/C=C(C)/C=C/C1=CC2=C(Cl)C(=O)C(C)(OC(C)=O)C(=O)C2=CO1 (stereo unspecified) | -11 | ? | 5 | -28 | i
NC(=O)c1cn(C2OC(CO)C(O)C2O)c2ncnc(N)c12 (stereo unspecified) | -8 | 3 | 0 | 4 | i
CC(C)c1ccc(N2C(=O)NC(=O)/C(=C/c3cnc(-c4ccccc4)nc3)C2=O)cc1 | -12 | 0 | -54* | 0 | i
C=CCN1C(=O)/C(=C/c2cc(C)n(-c3cccnc3)c2C)C(=O)NC1=S | -8 | -1 | -67* | -8 | i
O=C(O)CCC(=O)NCCC1=c2ccccc2=N/C1=C\c1c(O)n(Cc2ccc(F)cc2)c(=S)[nH]c1=O | -8 | -18 | -85* | -13 | i
COc1cc(C=C2C(=O)NC(=O)NC2=O)ccc1OS(=O)(=O)c1ccccc1[N+](=O)[O-] | -20 | 2 | -67* | -6 | i
C/C(=N\NC(=O)c1ccncc1)c1c(O)n(Cc2ccccc2)c(=O)[nH]c1=O | -6 | -19 | ? | -5 | i
CC(=NCCCN1CCCCC1)c1c(O)n(Cc2ccccc2)c(=O)[nH]c1=O | -1 | -3 | -1 | -15 | -116%*
CN1CCN(c2ccc(/C=C3\C(=O)NC(=S)N(c4cccc(Br)c4)C3=O)o2)CC1 | -4 | 5 | ? | -6 | i
COc1cc([N+](=O)[O-])c2ncccc2c1[N+](=O)[O-] | -8 | ? | -1 | -83* | i
O=C(Nc1ccccc1)N1CC2CC(C1)c1cccc(=O)n1C2 (stereo unspecified) | 0 | 14 | 4 | 2 | i
COc1ccc2[nH]cc(CCN)c2c1 | 3 | -13 | -9 | -13 | i
N#CC(C#N)=NNc1ccc(S(N)(=O)=O)cc1 | -17 | -74* | -107* | ? | i
CCOC(=O)C1=Nc2ccccc2/C1=C\c1c(O)n(C)c(=O)n(C)c1=O | ? | 0 | -64* | -3 | i
